We go through four molecules from PubChem BioAssay (EPA / NIEHS).

Read-out in one experiment: TIMP1, TIMP1 (gene 7076)
Kind of experiment: LTEA_HepaRG_TIMP1: Life Technologies and Expression Analysis (LTEA) Assay for TIMP1 using HepaRG (AID 2283534; active = hit-call score of the fitted dose curve at least 0.9, where 1 is the maximum; inactive = score below 0.9). Conditions: mRNA level, 48 h; actives raise or lower the signal. Put shortly: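 Bidirectional change in TIMP1 transcript versus 0.5% DMSO, measured by TaqMan qRT-PCR with three housekeeping genes for normalization. HepaRG human liver cells dosed 48 h in duplicate, top concentration 100 uM with half-log dilutions.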

Read-out in experiment [1]: Tumor necrosis factor receptor 1 (TNFRSF1A), TNFRSF1A (gene 7132)
Kind of experiment: LTEA_HepaRG_TNFRSF1A: Life Technologies and Expression Analysis (LTEA) Assay for Tumor necrosis factor receptor 1 (TNFRSF1A) using HepaRG (AID 2283535; active = hit-call score of the fitted dose curve at least 0.9, where 1 is the maximum; inactive = score below 0.9). Conditions: mRNA level, 48 h; actives raise or lower the signal. Put shortly:
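mRNA measured by qRT-PCR (TaqMan, Fluidigm arrays) against ACTB/GAPDH/POLR2A housekeepers after 48 h chemical exposure of HepaRG cells. Top concentration 100 uM, half-log 8-point series, duplicates; vehicle 0.5% DMSO, both fit directions.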

Read-out in experiment [2]: Thyroid Hormone Responsive (THRSP), THRSP (gene 7069)
The experiment is described as follows: LTEA_HepaRG_THRSP: Life Technologies and Expression Analysis (LTEA) Assay for Thyroid Hormone Responsive (THRSP) using HepaRG (AID 2283536; active = hit-call score of the fitted dose curve at least 0.9, where 1 is the maximum; inactive = score below 0.9). Particulars: mRNA level, 48 h; actives raise or lower the signal. The method in brief: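 Differentiated human HepaRG cells were exposed in duplicate for 48 h in serum-free induction medium to eight concentrations (top 100 uM, half-log steps, 0.5% DMSO). Expression was quantified by TaqMan qRT-PCR, normalized to ACTB, GAPDH and POLR2A, with bidirectional fitting against DMSO.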

Read-out in experiment [3]: Cellular tumor antigen p53 (Homo sapiens) (UniProt P04637)
The experiment is described as follows: LTEA_HepaRG_TP53: Life Technologies and Expression Analysis (LTEA) Assay for Tumor Protein P53 (TP53) using HepaRG (AID 2283537; active = hit-call score of the fitted dose curve at least 0.9, where 1 is the maximum; inactive = score below 0.9). Particulars: mRNA level, 48 h; actives raise or lower the signal. The method in brief:
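Differentiated HepaRG cells in serum-free induction medium exposed 48 h in duplicate to 8 half-log concentrations, top 100 uM, 0.5% DMSO. TP53 mRNA by TaqMan qRT-PCR (Fluidigm), normalized to ACTB, GAPDH, POLR2A; fitted bidirectionally versus DMSO.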

Read-out in experiment [4]: UDP glucuronosyltransferase (UGT1A1), UGT1A1 (gene 54658)
The experiment is described as follows: LTEA_HepaRG_UGT1A1: Life Technologies and Expression Analysis (LTEA) Assay for UDP glucuronosyltransferase (UGT1A1) using HepaRG (AID 2283538; active = hit-call score of the fitted dose curve at least 0.9, where 1 is the maximum; inactive = score below 0.9). Conditions: mRNA level, 48 h; actives raise or lower the signal. Put shortly: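 Differentiated human HepaRG cells in serum-free induction medium were exposed in duplicate for 48 h to eight half-log concentrations up to 100 uM in 0.5% DMSO. UGT1A1 mRNA was quantified by TaqMan qRT-PCR, normalized to ACTB, GAPDH and POLR2A, and fitted bidirectionally against DMSO.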

Read-out in experiment [5]: UDP glucuronosyltransferase (UGT1A6), UGT1A6 (gene 54578)
Kind of experiment: LTEA_HepaRG_UGT1A6: Life Technologies and Expression Analysis (LTEA) Assay for UDP glucuronosyltransferase (UGT1A6) using HepaRG (AID 2283539; active = hit-call score of the fitted dose curve at least 0.9, where 1 is the maximum; inactive = score below 0.9). Particulars: mRNA level, 48 h; actives raise or lower the signal. The method in brief:
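Expression was quantified by TaqMan qRT-PCR on Fluidigm arrays with ACTB/GAPDH/POLR2A normalization and bidirectional fitting against 0.5% DMSO. HepaRG cells (~100,000/well) were treated in duplicate for 48 h at eight half-log concentrations up to 100 uM in serum-free induction medium.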

Read-out in experiment [6]: X-box binding protein 1 (XBP1), XBP1 (gene 7494)
The experiment is described as follows: LTEA_HepaRG_XBP1: Life Technologies and Expression Analysis (LTEA) Assay for X-box binding protein 1 (XBP1) using HepaRG (AID 2283540; active = hit-call score of the fitted dose curve at least 0.9, where 1 is the maximum; inactive = score below 0.9). Conditions: mRNA level, 48 h; actives raise or lower the signal. Put shortly:
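XBP1 transcript by qRT-PCR (housekeeping-normalized: ACTB, GAPDH, POLR2A) after 48 h chemical treatment of HepaRG cells, 8-point half-log series topping at 100 uM, vehicle 0.5% DMSO. Gain and loss of signal fitted relative to DMSO.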

A short description of experiment [7]: ATG_XTT_Cytotoxicity: Cytotoxicity Assessment in the Attagene TRANS-FACTORIAL HepG2 Assay (AID 2283584). Put shortly:
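Viability endpoint from XTT after 24 h chemical exposure of reporter-transfected human HepG2 liver cells; signal loss fitted relative to DMSO negative control.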

Experiment [8] can be described thus: Tanguay_ZF_120hpf_MORT_legacy: (Legacy) Oregon State University Tanguay Lab 120 Hour Post-fertilization zebrafish Assay for Mortality (AID 2283633).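 For AC50: fitted as increase in binary mortality versus DMSO negative control.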 The method in brief:
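Static waterborne exposure from 6 to 120 hpf at 28C of single dechorionated wild-type (5D) embryos per well, 0.64% DMSO final. Death recorded present/absent by brightfield at 24 and 120 hpf.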

Experiment [9] in a line: Tanguay_ZF_120hpf_YSE_legacy: (Legacy) Oregon State University Tanguay Lab 120 Hour Post-fertilization zebrafish Assay for Yolk Sac Edema (AID 2283634).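 For AC50: actives raise the incidence of yolk sac edema above the DMSO baseline.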 The method in brief: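 Presence or absence of yolk sac edema was recorded at 120 hpf in surviving larvae. These were wild-type Tropical 5D embryos, chorion removed at 4 hpf, held in static exposure at 28C from 6 hpf with 0.64% DMSO vehicle.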

Experiment [10] can be described thus: Tanguay_ZF_120hpf_AXIS_legacy: (Legacy) Oregon State University Tanguay Lab 120 Hour Post-fertilization zebrafish Assay for Body Axis Malformation (AID 2283635). The method in brief:
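Binary scoring of axis defects at 120 hpf under brightfield, fitted positive versus DMSO. Tropical 5D embryos, chorion removed by pronase at 4 hpf, were singly exposed in sealed, dark plates at 28C from 6 hpf; DMSO 0.64% final.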

A short description of experiment [11]: LTEA_HepaRG_LDH_cytotoxicity: Cytotoxicity Assessment in the Life Technologies and Expression Analysis (LTEA) Assay (AID 2283563). The method in brief: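 LDH release into culture medium read after 48 h chemical treatment of HepaRG cells. Duplicate wells, eight-point half-log series topping at 100 uM, 0.5% DMSO vehicle and baseline.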
The target of experiment [12] is Cellular tumor antigen p53 (Homo sapiens) (UniProt P04637). The experiment is described as follows: TOX21_p53_BLA_p2_ratio: Tox21 HCT-116 p53 Agonism Beta-lactamase Assay, Ratio, Phase 2 (AID 2283592). Put shortly: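 Gain-of-signal p53 agonism was scored from the beta-lactamase FRET ratio (460/530 nm, 405 nm excitation) in HCT116 cells treated 16 h at 37C, 5% CO2, with DMSO serving as negative control and baseline.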
Cellular tumor antigen p53 (Homo sapiens), sequence (P04637 whole entry, looked up): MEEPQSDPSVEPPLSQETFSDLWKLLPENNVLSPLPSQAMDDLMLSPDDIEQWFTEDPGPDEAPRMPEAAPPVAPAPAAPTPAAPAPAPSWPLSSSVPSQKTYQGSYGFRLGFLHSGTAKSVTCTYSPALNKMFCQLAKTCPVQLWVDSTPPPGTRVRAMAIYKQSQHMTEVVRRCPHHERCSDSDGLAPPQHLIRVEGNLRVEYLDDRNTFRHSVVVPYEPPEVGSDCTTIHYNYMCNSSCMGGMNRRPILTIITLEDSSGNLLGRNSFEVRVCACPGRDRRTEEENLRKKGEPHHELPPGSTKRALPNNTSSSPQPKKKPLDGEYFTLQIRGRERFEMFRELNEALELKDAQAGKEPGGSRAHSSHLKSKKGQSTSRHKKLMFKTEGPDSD

Experiment [13] has the same target. The experiment is described as follows: TOX21_p53_BLA_p3_ratio: Tox21 HCT-116 p53 Agonism Beta-lactamase Assay, Ratio, Phase 3 (AID 2283596). The method in brief: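 HCT116 p53-bla cells (4000/well) given compound in DMSO (217-fold dilution) after 5 h, incubated 16 h at 37C. CCF4-AM substrate 2 h at room temperature; 460/530 nm emission ratio, gain fitted against DMSO.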

The target is the same in experiment [14]. Kind of experiment: TOX21_p53_BLA_p5_ratio: Tox21 HCT-116 p53 Agonism Beta-lactamase Assay, Ratio, Phase 5 (AID 2283599). The method in brief: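 HCT-116 cells carrying a p53-inducible beta-lactamase reporter were seeded at 4000 cells/well and dosed after 5 h with compound in DMSO (217-fold dilution). After 16 h at 37C, CCF4-AM substrate was added for 2 h, and the 460/530 nm emission ratio was scored as gain-of-signal versus DMSO.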

Experiment [15] is described as follows: TOX21_p53_BLA_p5_viability: Viability Assessment in the Tox21 HCT-116 p53 Agonism Beta-lactamase Assay, Phase 5 (AID 2283600). The method in brief:
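After the 460/530 nm beta-lactamase measurement, the wells received an ATP-detection luciferase reagent; signal was read 30 min later at RT. Compound treatment lasted 16 h on cells pre-incubated 5 h post-seeding.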

The target in experiment [16] is Cellular tumor antigen p53 (Homo sapiens) (UniProt P04637). The experiment is described as follows: TOX21_p53_BLA_p4_ratio: Tox21 HCT-116 p53 Agonism Beta-lactamase Assay, Ratio, Phase 4 (AID 2283601). Put shortly: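 HCT116 cells carrying an inducible beta-lactamase reporter were plated at 4000 cells/well, rested 5 h, then exposed to compounds in DMSO (217-fold dilution) for 16 h at 37C. CCF4-AM substrate was loaded 2 h at room temperature; 460/530 nm emission ratio scored gain-of-signal versus DMSO.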

A short description of experiment [17]: TOX21_p53_BLA_p2_viability: Viability Assessment in the Tox21 HCT-116 p53 Agonism Beta-lactamase Assay, Phase 2 (AID 2283591).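 Note: compound exposure lasted 16 h at 37 °C; actives lower the ATP signal meaning cytotoxicity.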 Put shortly:
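HCT-116 p53-bla cells (4000/well) rested 5 h at 37C, then received compounds in DMSO (217-fold dilution) for 16 h at 37C, 5% CO2. After the CCF4 read, CellTiter-Glo was added; ATP luminescence was read after 30 min at room temperature.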

The nature of experiment [18]: TOX21_p53_BLA_p3_viability: Viability Assessment in the Tox21 HCT-116 p53 Agonism Beta-lactamase Assay, Phase 3 (AID 2283593).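 Note: cells exposed to compound for 16 h before reading.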 The method in brief: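 HCT-116 cells (4000/well) rested 5 h at 37C, then got DMSO compounds by pin tool (217-fold dilution) for 16 h at 37C, 5% CO2. After the bla read, CellTiter-Glo was added and luminescence read at 30 min, room temperature.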

A short description of experiment [19]: TOX21_p53_BLA_p4_viability: Viability Assessment in the Tox21 HCT-116 p53 Agonism Beta-lactamase Assay, Phase 4 (AID 2283597).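 Note: hits lower the luminescence signal meaning cytotoxicity.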 The method in brief: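 Following a 16 h exposure at 37C, the treated HCT116 wells were first read for the FRET ratio. They were then lysed with CellTiter-Glo, and ATP luminescence was recorded after 30 min at room temperature.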

SMILES strings stand for the structures. Records with an inconclusive call do not appear. The source made the active and inactive calls. Rule for the calls, unless noted: active = hit-call score of the fitted dose curve at least 0.9, where 1 is the maximum; inconclusive = response in the unintended direction; inactive = score below 0.9.

`C=CCOC(Cn1ccnc1)c1ccc(Cl)cc1Cl` (stereo not drawn): the outcome is “inactive” with TIMP1, TIMP1 (gene 7076); “inactive” in experiment [6]; “inactive” in experiment [7]; “inactive” in [10]. Besides, the half-maximal activity concentration (AC50) (in general, the midpoint of the concentration-response curve, whichever way the signal moves) in experiment [1] is 77.8 µM (active); in [2] it was 36.2 µM (active); in experiment [3] it was 12.2 µM (active); in experiment [4] it was 77.5 µM (active); in experiment [5], 72.4 µM (active); in experiment [8], 13.8 µM (active). In addition, the AC50 in [9] is 1.46 µM (active).
For `CCNc1nc(N)nc(Cl)n1`, the outcome in the experiment with TIMP1, TIMP1 (gene 7076) is “inactive”; in experiment [1] it was “inactive”; in [2], “inactive”; in experiment [3] it was “inactive”; in experiment [5], “inactive”; in experiment [6], “inactive”. The molecule was called inactive in [11], in experiment [12], in [13], in [14], in experiment [15] and in [16]. Also, the molecule was called inactive in [8], in [9] and in experiment [10]. Besides, the AC50 in experiment [4] was 1.03 µM (active).
For the molecule `CCCCOC(=O)[C@@H](C)Oc1ccc(Oc2ccc(C(F)(F)F)cn2)cc1`, the outcome in the experiment with TIMP1, TIMP1 (gene 7076) was “inactive”; in [1], “inactive”; in experiment [2] it was “inactive”; in experiment [3], “inactive”; in experiment [4], “inactive”; in experiment [5], “inactive”. Also, the result in [6], in experiment [11], in [17], in experiment [18], in experiment [13] and in experiment [15] was inactive. Moreover, the result in [16], in experiment [8], in experiment [9] and in experiment [10] was inactive.
`CCC(C)OC(=O)N1CCCCC1CCO` (stereo not drawn): the outcome is “inactive” with TIMP1, TIMP1 (gene 7076); “inactive” in [1]; “inactive” in [2]; “inactive” in [3]; “inactive” in experiment [5]; “inactive” in [6]. Moreover, the molecule was classed as inactive in [11], in experiment [12], in [18], in experiment [19], in [15] and in experiment [16]. For the same molecule, the molecule was classed as inactive in [8] and in [9]. The AC50 in experiment [4] was 34.2 µM (active).
